Results reported in ChEMBL document CHEMBL4649985, “Generation of a Selective Small Molecule Inhibitor of the CBP/p300 Bromodomain for Leukemia Therapy” (Cancer Res, 2015).
Values joined by “and” are separate entries in the source; they are usually repeats but may differ in a detail not shown here. Equal values may be shown once.

How the values were obtained:
[1] = molecular target: Bromodomain-containing protein 4 (Homo sapiens) (UniProt O60885); settings: Compound concentration 10.0 uM, Protein concentration 2.0 uM
[2] = molecular target: T1, Transcription intermediary factor 1-alpha (Homo sapiens) (UniProt O15164); settings: Compound concentration 10.0 uM, Protein concentration 2.0 uM
T1 sequence (whole entry): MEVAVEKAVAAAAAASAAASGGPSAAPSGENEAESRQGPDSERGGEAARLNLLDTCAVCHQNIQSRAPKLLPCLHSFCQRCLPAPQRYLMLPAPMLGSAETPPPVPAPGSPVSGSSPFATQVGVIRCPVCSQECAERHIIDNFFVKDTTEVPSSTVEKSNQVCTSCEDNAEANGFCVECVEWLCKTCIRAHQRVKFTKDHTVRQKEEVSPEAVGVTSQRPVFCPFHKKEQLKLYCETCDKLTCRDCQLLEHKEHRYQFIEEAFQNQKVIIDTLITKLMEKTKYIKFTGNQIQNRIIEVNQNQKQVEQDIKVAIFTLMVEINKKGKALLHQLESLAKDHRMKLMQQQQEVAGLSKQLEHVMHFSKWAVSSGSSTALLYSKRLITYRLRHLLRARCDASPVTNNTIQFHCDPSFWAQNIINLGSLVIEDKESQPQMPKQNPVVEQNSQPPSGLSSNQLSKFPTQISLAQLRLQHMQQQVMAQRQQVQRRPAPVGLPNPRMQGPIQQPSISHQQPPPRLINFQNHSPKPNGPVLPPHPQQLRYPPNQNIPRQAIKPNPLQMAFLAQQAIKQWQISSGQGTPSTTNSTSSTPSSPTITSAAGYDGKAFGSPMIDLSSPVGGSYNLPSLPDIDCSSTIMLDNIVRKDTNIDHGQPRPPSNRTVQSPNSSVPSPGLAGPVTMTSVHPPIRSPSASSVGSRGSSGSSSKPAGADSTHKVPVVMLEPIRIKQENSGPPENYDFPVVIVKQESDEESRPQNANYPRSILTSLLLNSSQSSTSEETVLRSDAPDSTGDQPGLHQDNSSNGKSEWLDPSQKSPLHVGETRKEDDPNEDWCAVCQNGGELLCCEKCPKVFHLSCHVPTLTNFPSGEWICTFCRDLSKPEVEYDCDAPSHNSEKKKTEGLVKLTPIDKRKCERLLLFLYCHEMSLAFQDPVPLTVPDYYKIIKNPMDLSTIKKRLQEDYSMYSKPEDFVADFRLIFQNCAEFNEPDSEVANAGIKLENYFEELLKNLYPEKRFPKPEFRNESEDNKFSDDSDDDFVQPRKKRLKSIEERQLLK

CCC(=O)N1CCOc2c(cc(-c3ccc(OC)c(OC)c3)cc2OC[C@H]2CCCN(C)C2)C1
ΔTm [1]: 2.08 °C and 2.81 °C | ΔTm [2]: 1.25 °C
